# Laboratory results: the supplement of paper PMC6089552
# Out of some 3,200 compounds screened, about 300 (9.4%) showed activity. Many of the other results were omitted from the sample, so actives are more common in it than they were. Unmarked numbers belong to inactive results.
# Tested on: A673/TR/shEF
# Experiment: cell viability (LOESS-normalised, relative to median of negative controls) (log2 ratio); higher = more viable cells (less compound effect), active = hit call of the paper (over 3 MAD below the median)
# Conditions: treatment time: 72 h
# In short: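 Doxycycline, present or absent from 24 h before compounds, was used to induce EWS-FLI1 shRNA knockdown in A673/TR/shEF Ewing sarcoma cells at 1,500 per well in 384-well plates. Cells then received library compounds at two or more concentrations, or DMSO controls, for three days. Viability was measured by CellTiter-Glo luminescence on an Envision reader, and per-plate LOESS correction, division by the negative-control median and log2 transformation followed.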
# [1] = 0.25 µM, library screen: screen1, EWS-FLI1 expression: high (no doxycycline)
# [2] = 0.25 µM, library screen: screen1, EWS-FLI1 expression: low (doxycycline-induced shRNA knockdown)
# [3] = 2.5 µM, library screen: screen1, EWS-FLI1 expression: high (no doxycycline)
# [4] = 2.5 µM, library screen: screen1, EWS-FLI1 expression: low (doxycycline-induced shRNA knockdown)
# [5] = 0.25 µM, library screen: screen2, EWS-FLI1 expression: high (no doxycycline)
# [6] = 0.25 µM, library screen: screen2, EWS-FLI1 expression: low (doxycycline-induced shRNA knockdown)
# [7] = 2.5 µM, library screen: screen2, EWS-FLI1 expression: high (no doxycycline)
# [8] = 2.5 µM, library screen: screen2, EWS-FLI1 expression: low (doxycycline-induced shRNA knockdown)
compound,measurement,setting,value
CCCCOC(=O)c1ccccc1C(=O)OCc1ccccc1,cell viability (log2),[1],0.109
same,cell viability (log2),[2],0.0867
same,cell viability (log2),[3],0.0605
same,cell viability (log2),[4],0.00546
C[C@@H]1c2cc(O)c(O)cc2CCN1C,cell viability (log2),[5],0.203
same,cell viability (log2),[6],0.114
same,cell viability (log2),[7],0.129
same,cell viability (log2),[8],0.102
C[N+]1(C)C2CC(OC(=O)C(CO)c3ccccc3)CC1C1OC12 (stereo not drawn),cell viability (log2),[1],0.0929
same,cell viability (log2),[2],0.0137
same,cell viability (log2),[3],0.182
same,cell viability (log2),[4],0.0439
CC(C)(C)c1cc(C=C(C#N)C#N)cc(C(C)(C)C)c1O,cell viability (log2),"0.025 µM, library screen: screen1, EWS-FLI1 expression: high (no doxycycline)",0.176
same,cell viability (log2),"0.025 µM, library screen: screen1, EWS-FLI1 expression: low (doxycycline-induced shRNA knockdown)",0.0512
same,cell viability (log2),[1],0.092
same,cell viability (log2),[2],0.0707
same,cell viability (log2),[5],0.104
same,cell viability (log2),[6],0.0526
same,cell viability (log2),[3],-1.1 (active)
same,cell viability (log2),[4],-0.0795
same,cell viability (log2),[7],0.0132
same,cell viability (log2),[8],0.112
same,cell viability (log2),"25 µM, library screen: screen1, EWS-FLI1 expression: high (no doxycycline)",-3.7 (active)
same,cell viability (log2),"25 µM, library screen: screen1, EWS-FLI1 expression: low (doxycycline-induced shRNA knockdown)",-2.45 (active)
CCC1C2CC3[C@@H]4N(C)c5ccccc5[C@]45CC(C2[C@H]5O)N3[C@@H]1O (stereo partly drawn),cell viability (log2),[1],0.014
same,cell viability (log2),[2],-0.00944
same,cell viability (log2),[3],0.104
same,cell viability (log2),[4],0.0619
CCC(=O)Nc1ccc(Cl)c(Cl)c1,cell viability (log2),[1],0.114
same,cell viability (log2),[2],-0.0209
same,cell viability (log2),[3],0.0655
same,cell viability (log2),[4],0.0703
NCC(=O)c1ccccc1,cell viability (log2),[1],0.0631
same,cell viability (log2),[2],0.0462
same,cell viability (log2),[3],0.0615
same,cell viability (log2),[4],-0.00509
CC(=O)[O][Hg][c]1ccccc1,cell viability (log2),[1],-0.557 (active)
same,cell viability (log2),[2],-0.147
same,cell viability (log2),[3],-2.86 (active)
same,cell viability (log2),[4],-2.46 (active)
CCCN1CCCC2Cc3[nH]ncc3CC21 (stereo not drawn),cell viability (log2),[5],0.135
same,cell viability (log2),[6],0.086
same,cell viability (log2),[7],0.231
same,cell viability (log2),[8],0.107
C[C@@H]1C[C@@H]([C@H](O)CC2CC(=O)NC(=O)C2)C(=O)[C@@H](C)C1,cell viability (log2),"0.025 µM, library screen: screen2, EWS-FLI1 expression: high (no doxycycline)",0.156
same,cell viability (log2),"0.025 µM, library screen: screen2, EWS-FLI1 expression: low (doxycycline-induced shRNA knockdown)",0.119
same,cell viability (log2),[1],0.141
same,cell viability (log2),[2],0.0197
same,cell viability (log2),[5],0.0548
same,cell viability (log2),[6],0.0334
same,cell viability (log2),[3],-0.514 (active)
same,cell viability (log2),[4],-0.278 (active)
same,cell viability (log2),[7],-0.922 (active)
same,cell viability (log2),[8],-0.399 (active)
same,cell viability (log2),"25 µM, library screen: screen2, EWS-FLI1 expression: high (no doxycycline)",-2.23 (active)
same,cell viability (log2),"25 µM, library screen: screen2, EWS-FLI1 expression: low (doxycycline-induced shRNA knockdown)",-1.54 (active)
COc1ccc(CN2CCN(Cc3cccc(OC)c3)CC2)cc1,cell viability (log2),[1],-9.1e-05
same,cell viability (log2),[2],0.123
same,cell viability (log2),[3],0.136
same,cell viability (log2),[4],0.0992
ClC(Cl)=C(c1ccc(Cl)cc1)c1ccc(Cl)cc1,cell viability (log2),[1],0.0882
same,cell viability (log2),[2],0.047
same,cell viability (log2),[3],0.0599
same,cell viability (log2),[4],0.0669
CC[C@H]1CN2CC[C@H]1C[C@@H]2[C@@H](O)c1ccnc2ccc(OC)cc12,cell viability (log2),[1],0.074
same,cell viability (log2),[2],0.121
same,cell viability (log2),[3],0.133
same,cell viability (log2),[4],0.0925
COc1cc(C[C@@H](C)N)c(OC)cc1I,cell viability (log2),[5],0.178
same,cell viability (log2),[6],0.0876
same,cell viability (log2),[7],0.142
same,cell viability (log2),[8],0.145
CCCC1CCCCN1 (stereo not drawn),cell viability (log2),[1],0.115
same,cell viability (log2),[2],0.153
same,cell viability (log2),[3],0.172
same,cell viability (log2),[4],0.128
CC(Cc1ccc(O)cc1)NCC(O)c1cc(O)cc(O)c1 (stereo not drawn),cell viability (log2),[1],0.143
same,cell viability (log2),[2],0.0538
same,cell viability (log2),[5],0.23
same,cell viability (log2),[6],0.0381
same,cell viability (log2),[3],0.142
same,cell viability (log2),[4],0.063
same,cell viability (log2),[7],0.166
same,cell viability (log2),[8],0.00325
CCCCCCCCCCCCCC(=O)O[C@@H]1[C@@H](C)[C@@]2(O)[C@@H](C=C(CO)C[C@]3(O)C(=O)C(C)=C[C@@H]23)[C@@H]2C(C)(C)[C@]12OC(C)=O,cell viability (log2),[5],-0.184 (active)
same,cell viability (log2),[6],-0.159 (active)
same,cell viability (log2),[7],-0.478 (active)
same,cell viability (log2),[8],-0.292 (active)
Oc1ccc2c3c1O[C@H]1c4[nH]c5ccccc5c4C[C@@]4(O)C(C2)N(CC2CC2)CCC314 (stereo partly drawn),cell viability (log2),[5],0.0893
same,cell viability (log2),[6],0.051
same,cell viability (log2),[7],0.0722
same,cell viability (log2),[8],0.0157
C[C@]12CCC3C(CC[C@H]4C[C@H](O)CC[C@]34C)C1CC[C@@H]2C(=O)CO (stereo partly drawn),cell viability (log2),[5],0.139
same,cell viability (log2),[6],0.0931
same,cell viability (log2),[7],0.0348
same,cell viability (log2),[8],0.0492
ClC1=C(Cl)C2(Cl)C3C(Cl)C(Cl)CC3C1(Cl)C2(Cl)Cl (stereo not drawn),cell viability (log2),[1],0.143
same,cell viability (log2),[2],0.19
same,cell viability (log2),[3],0.185
same,cell viability (log2),[4],0.0908
CC(N)C(O)c1ccc(O)c(O)c1 (stereo not drawn),cell viability (log2),[1],0.119
same,cell viability (log2),[2],0.0592
same,cell viability (log2),[3],0.146
same,cell viability (log2),[4],0.151
C#CCN[C@H](C)Cc1ccccc1,cell viability (log2),[5],0.265
same,cell viability (log2),[6],0.101
same,cell viability (log2),[7],0.0823
same,cell viability (log2),[8],0.137
